# Measurements from PubChem BioAssay (NCI).
# Compounds without any hit were thinned out: in the full panel of roughly 83,000, 20% have a hit.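 Interpretation: 100, growth as untreated; towards 0, rising growth inhibition; 0, no net growth; 0 to -100, cell death. Compounds scoring below 10 were considered active.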 A number with no mark means an inactive call. The source made the active and inactive calls.
# Experiments:
# Assay in all cases: NCI-60 one-dose screen, 48 h (100 = growth as untreated, 0 = no growth, -100 = all killed)
# Details in all cases: 10 µM unless noted
# [1] = system: NCI-H23 lung
# [2] = system: NCI-H226 lung
# [3] = system: NCI-H322M lung
# [4] = system: HOP-62 NSCLC
# [5] = system: NCI-H460 lung
# [6] = system: A549/ATCC NSCLC
# [7] = system: 786-0 renal
# [8] = system: COLO 205 colon
# [9] = system: DU-145 prostate
# [10] = system: MALME-3M melanoma
# [11] = system: MDA-MB-231 breast
# [12] = system: RXF 393 renal
# [13] = system: SF-268 CNS
# [14] = system: SF-295 CNS
# [15] = system: SF-539 CNS
# [16] = system: UACC-257 melanoma
# [17] = system: M14 melanoma
# [18] = system: NCI-H522 lung
# [19] = system: K-562 leukemia
SMILES,growth [1] [%],growth [2] [%],growth [3] [%],growth [4] [%],growth [5] [%],growth [6] [%],growth [7] [%],growth [8],growth [9],growth [10],growth [11] [%],growth [12] [%],growth [13] [%],growth [14] [%],growth [15],growth [16],growth [17],growth [18],growth [19] [%]
CC1=CCC2C1CC=C(C)C(CC[C@H]1[C@@](C)(O)CCC3OC(C)(C)[C@H](OC(=O)c4ccccc4)CC[C@@]31C)C2(C)C (some centres undefined),65.2,72.9,96.3,86,97.1,78.7,70.9,112%,106%,111%,88,69.8,93.6,84.7,99.1%,81.3%,90.1%,–,–
COc1cccc(-c2nc3sccn3c2-c2ccnc(NCCN3CCCNS3(=O)=O)n2)c1,99.4,81.4,95.6,123,68.8,99.2,77.5,51.5%,79.2%,24.2%,83.3,76.7,94.7,106,111%,65.4%,18%,–,–
COc1ccc(C(=O)C(CN(C)C)c2ccc(OC)cc2)cc1 (centres undefined),89.8,84.2,93.2,96,–,86.3,28.6,57.4%,7.55% (active),84.9%,59.4,55.8,60.2,101,78.8%,45.3%,60.6%,-27.1% (active),16.3
CC(C)CC1NC(=O)C(CC(C)C)N(CO)C1=O (centres undefined),104,91.3,95,107,–,102,102,111%,119%,101%,97.1,111,112,120,111%,102%,101%,90.4%,97.1
C/C(=N\Nc1ccc([N+](=O)[O-])cn1)c1ccc(N)cc1,109,109,120,109,–,96.1,99.7,104%,116%,133%,88.9,132,94.4,128,93.7%,105%,106%,85.8%,13.8
CC(C)CC(=O)C(CCc1ccccn1)C(C)C (centres undefined),98.4,97.9,116,112,–,93.9,105,130%,111%,109%,108,124,103,95.2,106%,92.4%,105%,95.3%,107
CCOC(=O)Nc1ccc2nc(Sc3ccc(Cl)cc3)sc2c1,54.2,58.8,44.6,35.1,–,42.5,49.5,-26.4% (active),35.8%,42%,43.4,36.8,54.4,29.1,5.63% (active),57.3%,30%,28.3%,21
COc1cc(C2CC(c3ccc(Cl)cc3)=NN2C=O)ccc1Oc1ccnc2cc(Cl)ccc12 (centres undefined),65.2,51.4,88.2,53.1,65.2,59.1,78.6,94.5%,85.7%,64%,56.9,64.2,68.6,66.2,66.2%,66.8%,92.4%,–,72.5
CCN(CC)CCCC(C)Nc1c(-c2ccccc2)cnc2cc(Cl)ccc12 (centres undefined),73.2,115,97.4,101,76.4,57.1,52,–,87.5%,-6.83% (active),63.1,63.4,77.7,86.5,83.2%,-26.6% (active),-95.7% (active),–,13.3
